# From article PMC4336329 (PLoS ONE, 2015)
# About 14,000 (4.5%) of roughly 310,000 compounds showed an effect of 50% or more. Effects have a minus sign here. The list comes from a sample in which strong results are over-represented; it also holds similar structures and randomly drawn compounds.
# Molecular target: human ether-à-go-go-related gene (hERG) potassium channel (human, UniProt Q12809)
# Test: primary screen, population patch clamp on CHO cells stably expressing hERG; higher = less effect of the substance
# 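Note: peak tail current of the secondary pulse compared with the same well before compound.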
# Sequence of human ether-à-go-go-related gene (hERG) potassium channel (Q12809 whole entry, looked up): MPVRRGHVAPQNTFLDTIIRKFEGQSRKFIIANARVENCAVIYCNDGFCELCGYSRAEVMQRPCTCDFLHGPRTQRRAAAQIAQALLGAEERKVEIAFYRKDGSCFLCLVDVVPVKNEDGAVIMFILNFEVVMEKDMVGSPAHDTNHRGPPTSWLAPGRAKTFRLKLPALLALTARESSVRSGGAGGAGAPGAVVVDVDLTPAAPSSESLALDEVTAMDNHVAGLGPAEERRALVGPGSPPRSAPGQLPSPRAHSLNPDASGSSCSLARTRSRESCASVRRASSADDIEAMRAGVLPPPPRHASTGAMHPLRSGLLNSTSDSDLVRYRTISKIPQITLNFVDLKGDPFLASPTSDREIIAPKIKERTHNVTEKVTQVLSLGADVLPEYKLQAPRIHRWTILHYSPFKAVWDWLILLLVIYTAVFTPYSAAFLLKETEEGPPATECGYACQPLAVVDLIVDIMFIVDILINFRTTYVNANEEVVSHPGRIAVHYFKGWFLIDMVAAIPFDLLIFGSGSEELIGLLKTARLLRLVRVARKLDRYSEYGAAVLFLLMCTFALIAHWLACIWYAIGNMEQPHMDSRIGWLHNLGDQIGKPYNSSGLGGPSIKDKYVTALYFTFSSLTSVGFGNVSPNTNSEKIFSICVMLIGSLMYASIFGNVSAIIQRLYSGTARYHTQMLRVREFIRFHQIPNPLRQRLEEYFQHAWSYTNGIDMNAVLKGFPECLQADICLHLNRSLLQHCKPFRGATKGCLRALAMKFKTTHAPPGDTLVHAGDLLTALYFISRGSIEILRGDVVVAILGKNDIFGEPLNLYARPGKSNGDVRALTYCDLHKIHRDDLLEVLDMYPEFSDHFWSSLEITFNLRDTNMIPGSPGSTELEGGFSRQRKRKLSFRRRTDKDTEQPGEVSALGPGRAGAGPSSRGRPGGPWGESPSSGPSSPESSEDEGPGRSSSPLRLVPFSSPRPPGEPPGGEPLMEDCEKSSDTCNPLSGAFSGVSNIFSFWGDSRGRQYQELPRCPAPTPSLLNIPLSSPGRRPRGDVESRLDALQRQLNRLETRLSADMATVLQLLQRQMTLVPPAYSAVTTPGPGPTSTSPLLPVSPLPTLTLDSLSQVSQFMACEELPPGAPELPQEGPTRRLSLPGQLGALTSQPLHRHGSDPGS
row,Compound,"hERG current change (%, negative = inhibition) at 10uM"
1,Cc1ccc(N)cc1CN1CCCC1=O,2.15%
2,O=C(O)c1ccc(NS(=O)(=O)c2cc(C(=O)O)ccc2Br)cc1,17%
3,C=CCN1C(=O)NC(=O)/C(=C/c2ccc(OC)c(COc3ccc(NC(C)=O)cc3)c2)C1=O,8.75%
4,CCNC(=S)N(CCc1ccc(OC)c(OC)c1)Cc1cc2cc(OC)ccc2[nH]c1=O,-56.9%
5,Cc1ccc2oc(=O)cc(CN3CCN(Cc4ccccc4)CC3)c2c1,-56.8%
6,COC/C=C/C1=CC2=CC(=O)C(C)(OC(=O)c3cnc4ccccc4n3)C(=O)C2=CN1c1ccc(OC)cc1 (centres unmarked),-4.95%
7,CCN(CC)c1ccc(NC(=O)CSc2nnc3nc(C)cc(C)n23)cc1,-0.579%
8,Cc1cccc(CSC2=NCCN2S(=O)(=O)c2ccc(F)cc2)c1,-0.802%
9,Cc1cc(C)c2c(CN3CCCCC3C)cc(=O)oc2c1.Cl (centres unmarked),13.9%
10,Cn1ccnc1C(O)c1ccc(OCc2ccccc2)cc1 (centres unmarked),4.19%
11,O=C(Nc1ccnn1C1CCN(Cc2ccc(CO)o2)CC1)c1ccccc1Cl,-0.636%
12,CN(C)C(CNC(=O)c1ccc(NS(=O)(=O)c2cccc([N+](=O)[O-])c2)cc1)c1ccco1 (centres unmarked),12.4%
13,CC(=O)Nc1ccc(S(=O)(=O)/N=C2\SCCN2S(=O)(=O)c2ccc(NC(C)=O)cc2)cc1,-5.46%
14,F[B-](F)(F)F.OCC[NH+]=c1cc(-c2ccccc2)oc2ccc(Cl)cc12,-71.3%
15,Cc1c(C(=O)N2CCN(c3ccccc3)CC2)sc2ncnc(N3CCC(C)CC3)c12,-29.9%
16,COc1ccc(CN2CCN(C(c3ccc(F)cc3)c3ccc(F)cc3)CC2)c(OC)c1OC.Cl,-13.3%
17,COc1ccccc1C(=O)Nc1ccnn1C1CCN(C(=O)c2ccoc2C)CC1,-62.9%
18,O=[N+]([O-])c1cccc(C(=NCc2ccccc2)NO)c1,15.9%
19,O=C(C1CC1)N(CCN(Cc1ccccc1)C(=O)C1CC1)Cc1ccccc1,-28.9%
20,COc1ccccc1NC(=O)Cn1cnc2sc(C(=O)Nc3cc(OC)c(OC)c(OC)c3)c(C)c2c1=O,27.8%
21,Cc1cc(Cc2ccc([N+](=O)[O-])cc2)c(C)cn1,-57.8%
22,O=C(COc1ccccc1)NC1CCN(Cc2ccccc2)CC1,-50.4%

row,Compound,"hERG current change (%, negative = inhibition) at 10uM"
1,CCCN(Cc1nnc(-c2ccccc2Cl)o1)C(=O)c1cc2ccccc2o1,-17%
2,Cl.c1ccc2c(Nc3ccc4c(c3)OCCO4)c3c(nc2c1)CCC3,-52.3%
3,CCn1c(=S)sc2c(=O)n(CC(=O)Nc3cccc(Cl)c3)c(C)nc21,6.27%
4,COc1ccc(NC(=O)CN(C)C(=O)c2cn(-c3ccccc3)nc2-c2ccc(Cl)cc2)cc1,12.1%
5,c1cc(C(c2nnnn2C2CCCCC2)N2CCN3CCCC3C2)ccn1 (centres unmarked),-1.98%
6,CC(C)N1CCN(Cc2ccccc2-c2ccco2)CC1CCO (centres unmarked),-35.3%
7,COc1ccc(C2=Nn3c(nnc3-c3ccc(OC)cc3)SC2)cc1,-55%
8,CN(CCCNC(=O)COc1cc(=O)n(C)c2ccccc12)Cc1ccccc1,-18.1%
9,CC(=O)c1ccc(N(C(=O)Cc2c[nH]c3ccccc23)C(C(=O)NC2CCCCC2)c2cccs2)cc1 (centres unmarked),7.81%
10,N#Cc1ccccc1OCc1nnc(-c2ccccc2Br)o1,14.1%
11,NS(=O)(=O)c1ccc(NCc2ccccc2OCc2ccccc2F)cc1,-2.39%
12,CC1CCN(CCOc2cc(Cl)ccc2Cl)CC1,-33.8%
13,Cc1nc2cc(NC(=O)c3ccc([N+](=O)[O-])s3)ccc2s1,-9.99%
14,CCN1CCc2nc3ccccc3c(C(=O)Nc3ccc(F)cc3)c2C1,-74.5%
15,C=CCn1c(SCC(=O)Nc2cccc3ccccc23)nnc1-c1cnccn1,-39.9%
16,CN(C)CCNC(=O)/C(=C/c1ccc(-c2ccc(Cl)cc2)o1)NC(=O)c1ccccc1,-80.9%
17,C=CCSc1ncccc1C(=O)NCCc1ccc(Cl)cc1,6.54%
18,CCOc1ncccc1C(=O)OCC(=O)Nc1cc(S(=O)(=O)N(CC)CC)ccc1C,-42.8%
19,CCCCNC(=O)c1cc2ccccc2s1,10.8%
20,O=C(O)c1ccc(N/N=C/c2ccc(-c3ccc(Cl)cc3Cl)o2)cc1,10.7%
21,CC1=C[C@H](C)[C@H](c2c(F)cccc2Cl)CC1=O,6.22%
22,CCOc1ccccc1Nc1nc(N)nc(CN(C)C2CCCCC2)n1,-76.1%

row,Compound,"hERG current change (%, negative = inhibition) at 10uM"
1,CCN(CC)S(=O)(=O)c1ccc(N(C)C)c(NC(=O)CSCc2c(C)noc2C)c1,-60.4%
2,Cc1cc(=O)[nH]c(SCc2cccc3cccnc23)n1,13.3%
3,CCN(c1ccccc1)S(=O)(=O)c1cc2c(cc1C)n(C)c(=O)c(=O)n2C,-32%
4,O=C(NC1CCN(Cc2ccccc2)CC1)c1cccc(S(=O)(=O)Nc2cc(C(F)(F)F)ccc2Cl)c1,-48.8%
5,c1ccc2c(c1)CC/C2=N/Nc1nc2ccccc2[nH]1,9.49%
6,O=C(CCS(=O)(=O)c1cccc2nonc12)N1CCN(c2ccc(F)cc2)CC1,-60.8%
7,Cc1cc(OC(C)C(=O)NCc2ccncc2)c2c(C)cc(=O)oc2c1 (centres unmarked),-49.2%
8,CC1CCCN(CCCNC(=O)c2ccc(CS(=O)(=O)Cc3cccc(Cl)c3)o2)C1 (centres unmarked),-40.7%
9,CCOC(=O)C(C)/C(C)=N/NC(N)=S (centres unmarked),14.4%
10,O=C(Nc1ccnn1C1CCN(Cc2ccccn2)CC1)c1cccc(F)c1,-7.3%
11,O=C(NC1CC2CCCC(C1)N2C(=O)Nc1ccccc1)c1ccncc1 (centres unmarked),0.052%
12,Cc1cccc(NC(=O)CCN2C(=O)c3cccc([N+](=O)[O-])c3C2=O)c1,10.8%
13,C=CCn1c(SCc2ccccc2)nc2scc(-c3ccc(C)o3)c2c1=O,8.76%
14,N#Cc1sc(C(N)=O)c(-c2ccccc2)c1-c1ccccc1,9.86%
15,CCOC(=O)N1CCN(Cc2nc3cc(NC(=O)CC(C)C)ccc3n2CC)CC1,-8.18%
16,CCn1cc(C(=O)N2CCc3ccccc32)c(=O)c2cc(S(=O)(=O)N3CCCCCC3)ccc21,-67.1%
17,CC(C)C(CCN1C(=O)CCC1=O)C1CCOC(C)(C)C1 (centres unmarked),4.36%
18,COc1cccc(CN(C)C(=O)C2CC(=O)N(c3ccc4c(c3)OCCO4)C2)c1 (centres unmarked),12.1%
19,Cc1c(C(=O)N(C)C)c2ccc(Cl)cc2n1O,15.6%
20,CC1=C(C(=O)OC(C)C)C(c2ccc(F)cc2)NC(=O)N1 (centres unmarked),-5.4%
21,O=C(NCc1ccc(Cl)cc1)C1CCN(C(=O)c2ccco2)CC1,-41.4%
22,Cc1ccc(Cl)cc1S(=O)(=O)N1CCC(C(=O)NC2CCN(Cc3ccccc3)CC2)CC1,-71.5%

row,Compound,"hERG current change (%, negative = inhibition) at 10uM"
1,Cc1cc(F)ccc1S(=O)(=O)Nc1ccccc1C(=O)Nc1ccccc1-c1nc2ccccc2[nH]1,4.92%
2,CC1(C)CC(CCN)(Cc2ccccc2Cl)CCO1 (centres unmarked),-1.1%
3,COc1cccc(N(CC(=O)NCc2ccco2)C(=O)CCC(=O)Nc2nccs2)c1,1.6%
4,CC(C)c1ccc(CN(C)C(=O)c2ccc(S(=O)(=O)NCc3ccco3)cc2)cc1,-33.7%
5,CCOC(=O)c1[nH]c(C)c(C(=O)OCC(=O)N2c3ccccc3CC2C)c1C (centres unmarked),-0.0968%
6,CCn1c2ccccc2c2cc(/C=N/n3c(C)nnc3C)ccc21,-25%
7,CCOC(=O)C1C(=O)NC(N2CCCCC2)=NC1c1ccco1 (centres unmarked),8.22%
8,O=C(Nc1nc2n(n1)C(c1ccc(F)cc1)CC(c1ccccc1)N2)c1ccco1 (centres unmarked),-57.4%
9,CCN(CC)CCNC(=O)CCn1nc(-c2ccc(Cl)cc2)ccc1=O,-34.4%
10,COc1ccc(C(=O)N2CCN(c3ccc([N+](=O)[O-])c(NCCc4ccc(OC)c(OC)c4)c3)CC2)cc1,4.2%
11,Cc1ccc(NC(=O)CSCc2ccco2)cc1,21.7%
12,O=C(c1cn(CC2CCCCC2)nn1)N1CCN(c2ccc(F)cc2)CC1,-52.5%
13,COc1ccc(/C=C2\C(=O)NC(=O)N(CCC3=CCCCC3)C2=O)c(OC)c1,24.6%
14,Cn1c(=O)c2c(ncn2CC(=O)N2CCN(c3cccc(Cl)c3)CC2)n(C)c1=O,-64.2%
15,NC(=O)C1CCCN(C(=O)c2ccc(Cl)cc2)C1 (centres unmarked),6.59%
16,COc1ccc(S(=O)(=O)N2CCCCCC2)cc1C(=O)N(C)Cc1c(F)cccc1Cl,-49.8%
17,Cc1ccc(S(=O)(=O)CC(=O)N(CCCN(C)C)c2nc3ccc(C)cc3s2)cc1.Cl,-43.9%
18,O=C(NCc1ccc(F)cc1)c1cc2ccccc2o1,-13.4%
19,Cc1ccc(NC(=O)C(=S)NCc2ccco2)cc1,7.1%
20,COC(=O)N/N=C/c1cc(Cl)cc(Cl)c1OCc1ccc(F)cc1,3.82%
